HIF act: HIF pathway transcriptional activation; U2OS HRE-luciferase reporter, luminescence; normalized: DMSO 0%, desferrioxamine 100%; activation, % at 7.5 µM (by protocol); hit rate 0.32% among 300,000; AID 1910;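 active means mean activation of at least 10% of the iron chelator positive control signal, with at least half of replicates also reaching 10%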
Hsp70 act: switches on Hsp70 transcription; AID 1203; activation, % at 10 µM; HeLa Hsp70 promoter luciferase reporter, luminescence; scaled: vehicle 0, proteasome-inhibitor control 100%; hit rate 0.04% among 200,000;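 active means activation above the mean across all tested compounds plus 3 SD, cutoff set per campaign, cut at about 5.5% in these data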
GAA850 FXN act: frataxin GAA850 promoter activation; HEK293 lucGAA850 FXN promoter luciferase reporter, 24 h; percent of 10 µM SAHA response; activation, % at 6 µM; hit rate 0.56% among 360,000;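 active means activation above the average of all compounds screened plus 3 SD, cutoff fixed separately per campaign, cut at about 7.5% in these data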
SMARCA2 act: increases SMARCA2 function in MMTV reporter cells; MG213 cells, MMTV-luciferase reporter, dexamethasone, overnight; activation, % at 9.1 µM; hit rate 1% among 370,000; in the data active means activation above about 7.8%
GalR3 antag: human GalR3 antagonism; O60755; HEK293 GalR3-CNG cAMP membrane potential fluorescence; galR3 body fused to GalR1 C-terminus; inhibition, % at 3 µM; hit rate 0.44% among 360,000;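 active means inhibition above the screen-wide average plus 3 SD, cut at about 13% in these data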;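 further: forskolin and galanin both at EC90 stimulate the cells; cAMP rise reported by CNG channel membrane potential dye signal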
Target sequence (O60755 1-299 limits assumed): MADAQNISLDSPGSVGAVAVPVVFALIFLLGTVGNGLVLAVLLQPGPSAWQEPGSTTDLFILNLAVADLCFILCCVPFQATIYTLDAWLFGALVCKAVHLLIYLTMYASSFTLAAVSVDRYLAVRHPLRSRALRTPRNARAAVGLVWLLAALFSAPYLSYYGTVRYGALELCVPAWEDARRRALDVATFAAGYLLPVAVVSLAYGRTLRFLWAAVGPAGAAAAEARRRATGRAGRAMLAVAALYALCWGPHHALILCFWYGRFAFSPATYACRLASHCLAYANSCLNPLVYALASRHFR
SMARCA2 act conf: SMARCA2 activation, confirmation screen; shares compounds with SMARCA2 act; MG213 cells, MMTV-luciferase with dexamethasone, luminescence, overnight; MG213 cells expressing E1A, Rb sequestered; DMSO wells 0%, reference activator 100%; activation, % at 9.1 µM; hit rate 30% among 3,500; AID 652260;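 active means activation above its plate's cutoff, the mean activation of tested wells plus 3 SD, cut at about 7.9% in these data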
VP16 Luc act: counter-screen for SMARCA2 activators: GAL4-VP16 luciferase reporter activation; shares compounds with SMARCA2 act; HEK293 GAL4-VP16 pG5luc reporter, luciferase luminescence; scaled: DMSO wells 0%, SAHA wells 100%; activation, % at 9.1 µM; hit rate 41% among 3,500; AID 686939;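 active means activation above the solvent-only control well mean plus 3 SD, averaged across control plates, cut at about 5.2% in these data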
A number is an active result; n = inactive; x = no result given. In the library only some 2.2% were active in any assay of this set; here they are far more common.

SMILES | HIF act | Hsp70 act | GAA850 FXN act | SMARCA2 act | GalR3 antag | SMARCA2 act conf | VP16 Luc act
CCOc1ccc(Oc2c(Cl)cnn(Cc3cccc4ccccc34)c2=O)cc1 | x | x | x | n | x | x | x
COc1ccc(-c2ccc(SCC(=O)NC3CCCCC3)nn2)cc1OC | n | x | n | 8.5 | n | 10.9 | n
Cc1cc(F)ccc1-c1cc(C(=O)NCC2CCCCC2)[nH]n1 | x | x | n | 8.6 | n | n | n
COC(=O)[C@]12C[C@H](CC(=O)N3CCN(C(=O)C4CC4)CC3)C(=O)N(CCc3ccc(OC)c(OC)c3)C1=C[C@H](C1CCCC1)O[C@@H]2C | x | x | x | n | x | x | x
Cc1cc(-c2n[nH]c(=S)n2N=Cc2c3ccccc3cc3ccccc23)n[nH]1 | x | x | x | n | x | x | x
O=C(Cc1ccccc1[N+](=O)[O-])c1ccc2c(c1)OCO2 | x | x | n | 11.2 | n | n | n
Cc1cccc(-c2cc3nc(C)cc(=O)n3[nH]2)c1 | x | x | n | 9.2 | n | n | 6.7
CN(C)S(=O)(=O)c1ccc(N2CCCC2)c(C(=O)Nc2ccccc2)c1 | n | x | n | n | n | x | x
Cc1ccc(-c2cn3cccc(C)c3n2)cc1 | n | n | n | 13.8 | n | n | 12.0
COC(=O)Cn1c(CN2CCOCC2)nc2c1c(=O)n(C)c(=O)n2C | n | x | n | 8.3 | x | n | n
COc1ccccc1-n1cc(-c2ccccc2)c2c(=S)nc[nH]c21 | n | x | n | 8.4 | n | n | n
COc1ccc(C2=NOC(CNC(N)=S)C2)cc1 (stereo not given) | n | n | n | 13 | n | n | 7.7
CCN(C(=O)CSc1nnc(-c2cccnc2)n1Cc1ccco1)c1ccccc1C | x | x | x | n | x | x | x
CC(C)[C@H](NS(=O)(=O)c1ccc(F)cc1F)C(=O)N1CCC[C@H]1C(=O)NCCc1ccccc1Cl | x | x | x | n | n | x | x
CC(C)(C)c1ccc(S(=O)(=O)N2CCCC(C(=O)NCc3cccs3)C2)cc1 (stereo not given) | x | x | x | n | x | x | x
CC(=O)NCCc1ccc(C(=O)COC(=O)c2cccs2)cc1 | x | x | n | 8.6 | n | 9.8 | n
Cc1[nH]c(C)c(S(=O)(=O)Nc2ccccc2Cl)c1C(=O)N1CCCC1 | n | x | n | n | n | x | x
CC(C)(C)C(=O)Nc1ccnn1C1CCN(C(=O)c2ccc(Cl)cc2F)CC1 | n | x | n | 13.9 | n | n | n
CC[C@H](C)C(=O)O[C@H]1CCC=C2C=C[C@H](C)[C@H](CC[C@@H]3C[C@@H](O)CC(=O)O3)[C@H]21 | n | n | n | 11 | n | n | n
CC(C)CNc1cccc2c1S(=O)(=O)N[C@@H](C)CO2 | x | x | x | n | n | x | x
COc1cc(SC)ccc1C(=O)Nc1ccc(C)cc1C | 10.4 | n | x | 8.1 | n | 13.2 | 14.3
O=S1(=O)N[C@@H](Cc2ccccc2)COc2cccc(N3CCCC3)c21 | x | x | x | n | n | x | x
O=C(Nc1nncs1)c1cc2c(s1)CCC2 | n | n | n | n | n | x | x
O=S(=O)(Cc1noc(-c2ccccc2Cl)n1)c1ccccn1 | n | x | n | 16.2 | n | n | 9.3
Cc1[nH]c(C)c(S(=O)(=O)Nc2ccc(F)cc2Cl)c1C(=O)N1CCCC1 | n | x | n | 9.0 | n | n | n
SMILES | HIF act | Hsp70 act | GAA850 FXN act | SMARCA2 act | GalR3 antag | SMARCA2 act conf | VP16 Luc act
COc1ccc(NC(=O)COC(=O)Cn2cnc3ccccc32)cc1 | x | x | n | n | n | x | x
CC(C)(C)c1ccc(-c2nnc(SCC(=O)c3ccc4ccccc4c3)n2-c2ccc(Cl)cc2)cc1 | x | x | x | n | x | x | x
O=C(NCc1ccco1)c1cnc2sccn2c1=O | n | n | n | n | n | x | x
C[C@H](CO)N1C[C@H](C)[C@@H](CN(C)C(=O)Nc2cccc(F)c2)OCc2cn(nn2)CCCC1=O | x | x | x | n | n | x | x
O=C(Cc1cccs1)Nc1ccc(NC(=O)c2ccco2)cc1 | n | n | n | 11.8 | n | n | 7.9
O=C(Nc1cccc(NC(=O)c2ccccc2Cl)c1)c1ccc([N+](=O)[O-])o1 | n | x | n | n | n | x | x
Cc1nc(NC(=O)c2ccccc2)sc1C | n | x | n | 8.2 | n | n | 7.8
O=C(N/N=C\c1ccc(COc2ccc([N+](=O)[O-])cc2)o1)c1ccc(Cl)cc1 | n | n | n | n | n | x | x
COc1cccc(CNC(=S)OC2CCC23CCC(c2ccccc2)CC3)c1 (stereo not given) | x | x | x | n | x | x | x
COC(=O)C1CN(Cc2cn(Cc3ccc(OC)cc3)nn2)CCS(=O)(=O)N1Cc1ccc(OC)cc1 (stereo not given) | x | x | x | n | x | x | x
O=C(COc1ccccc1)NNC(=O)c1cc2ccccc2o1 | n | n | n | 9.6 | n | n | n
COC(=O)C1=C(C)N(Cc2ccc(F)cc2)C(=S)NC1c1cccc(OC)c1 (stereo not given) | x | x | x | 8.6 | n | n | n
Cc1cc(C(=O)CN2C(=O)NC3(CCCC3)C2=O)c(C)n1-c1ccc2c(c1)OCO2 | n | n | n | 9.4 | n | n | n
COC(=O)C[C@@H]1CC[C@@H]2[C@@H](COc3ccc(NC(=O)Nc4ccc(F)cc4)cc3C(=O)N2C)O1 | x | x | x | n | x | x | x
NC(=O)c1ccsc1NC(=O)COC(=O)c1ccc([N+](=O)[O-])o1 | x | x | n | n | n | x | x
N/N=C(/Cc1nc2ccccc2[nH]1)c1ccc([N+](=O)[O-])cc1 | n | n | n | 8.2 | n | n | 5.9
COc1ccc(NS(=O)(=O)c2ccc(NC(=S)NC(=O)c3cccc(F)c3)cc2)nn1 | n | n | n | 8.2 | n | n | n
c1ccc(-c2cn(-c3ccccc3)c3[n+]2CCS3)cc1 | n | n | n | n | n | x | x
C=CCNC(=S)NNC(=O)c1csc(C)c1CC | n | n | n | n | n | x | x
C=CCN(CC#Cc1ccccc1)Cc1ccc2c(c1)OCO2 | x | x | x | n | x | x | x
COc1cccc(C2NC(=S)N(Cc3ccc(Br)cc3)C(C)=C2C(C)=O)c1 (stereo not given) | x | x | x | n | n | x | x
COc1ccc(CC(NC(C)=O)C(=O)NC2CCN(c3nc(C)cc(C)c3C#N)CC2)cc1OC (stereo not given) | n | n | n | 15 | n | n | n
COCc1cc(C)nc(N/N=C/c2ccc(Cl)c(Cl)c2)c1C#N | n | n | n | 8.3 | n | n | n
Cc1cccc(NC(=O)CSc2nnc(-c3cccnc3)n2Cc2ccco2)c1C | x | x | x | n | x | x | x
Cn1c(C(=O)N2CCN(Cc3ccccc3)CC2)cc2c(=O)n(C)c3ccccc3c21 | n | n | n | 8.9 | n | n | n
CC(C)OC(=O)CSc1nc2cc3c(cc2cc1C#N)OCO3 | n | n | n | n | n | x | x
CN1OC[C@@H]2CN3C(=Nc4cc(C(F)(F)F)cc(C(F)(F)F)c4)Sc4ccccc4[C@@H]3C[C@@H]21 | x | x | x | n | n | x | x
O=C(CNc1ccc(Br)cc1)c1ccc(O)cc1 | n | n | n | n | n | x | x
CC(=O)Nc1cc(C)c(S(C)(=O)=O)c(C)c1 | n | n | n | 8.1 | n | n | n

Screens from PubChem.
